Laboratory results from PubChem BioAssay (Tox21).
Results filed as inconclusive are left out. Unmarked numbers belong to inactive results. Activity calls are given as the source filed them. The call rests on the fitted dose curve.
On the % scale 0 is the no-effect control and ±100 the full control effect; potency means the concentration at half of the fitted maximal effect.

Assay: Nuclear factor erythroid 2-related factor 2/antioxidant responsive element (Nrf2/ARE) small molecule agonists: luciferase reporter gene qHTS assay in human keratinocytes (AID 1919969); further: nearly all actives have a fitted effect of over 35% in size
Details: KeratinoSens HaCaT ARE-luciferase, luminescence, 24 h; series mostly up to 92.4 µM; activity, positive = activation: at the top concentration
Text: National Center for Advancing Translational Sciences [NCATS]
Division of Preclinical Innovation [DPI]
U.S. Environmental Protection Agency [EPA]
National Institutes of Environmental Health Sciences [NIEHS]
National Toxicology Program [NTP]
U.S. Food and Drug Administration [FDA]
Oxidative stress has been implicated in the pathogenesis of a variety of diseases ranging from cancer to neurodegeneration. The antioxidant response element (ARE) signaling pathway plays an important role in the amelioration of oxidative stress. The KeratinoSens (Givaudan, Switzerland) is an in vitro test method which quantifies luciferase induction as a measure of activation of Keap1-Nrf2-antioxidationt/electrophile response element (ARE) dependant pathway in HaCaT human keratinocytes stably transfected with a selectable plasmid. The KeratinoSens assay is a cell-based assay with a reporter cell line to detect potential skin sensitizers by their ability to induce the Nrf2/ARE-response. The activation of the report gene under culture conditions can be detected by ONE-Glo Luciferase Assay System (Promega, Madison, WI). This cell line has been used to screen the Tox21 10K compound library to identify agonists that induce oxidative stress. The cytotoxicity of the Tox21 compound library against the KS-ARE cell line was tested in parallel by measuring the cell viability using CellTiter- Fluor assay system (Promega, Madison, WI) in the same wells.
HaCaT derived cell line KeratinoSens were dispensed at 1,500 cells/5uL/well in 1536-well white wall/solid bottom plates using a Multidrop Combi (ThermoFisher Scientific, Waltham, MA) dispenser. After the assay plates were incubated at 37 C/5% CO2 for 5 h, 23 nL of compounds dissolved in DMSO, positive controls or DMSO only was transferred to the assay plate by a pintool workstation (Kalypsys, San Diego, CA). The plates were incubated at 37 C/5% CO2 for 23 h, followed by addition of 1uL/well of CellTiter-Fluor reagent into the assay plates using a Flying Reagent Dispenser (Aurora Discovery, San Diego, CA) for cell viability readout that measures cytotoxicity. After 1 h incubation at 37 C/5% CO2 the fluorescence intensity was measured using a ViewLux (PerkinElmer, Shelton, CT) plate reader. Then 4uL/well of One-Glo were added using a Flying Reagent Dispenser. After the plates were incubated at room temperature for 30 min, the luminescence intensity in the assay plates was measured using ViewLux plate reader.
In the case of `ClCCCl`, the “activity, positive = activation” value is reported as -0.553%. In the case of `O=C1CCC(=O)N1`, the “activity, positive = activation” value is reported as 0.287%. For `CC(C)COC(=O)c1ccccc1O`, the “activity, positive = activation” value was -1.28%. With `CC1(C)C2=CCCC(C)(C)[C@]23CC[C@H]1C3` the “activity, positive = activation” value was -1.82%. For `COC(=O)c1ccccc1C`, the “activity, positive = activation” value was -2.62%. With `CC(COC(=O)c1ccccc1)OC(=O)c1ccccc1` (stereo not given) the “activity, positive = activation” value was 3.02%. For `CC1=C(O)C(=O)OC1C` (stereo not given), the “activity, positive = activation” value was 4.3%. For `C=CC(=O)NC(C)C`, the “activity, positive = activation” value was -3.88%. For `CC1(C)C(C=C(Cl)Cl)C1C(=O)OCc1cccc(Oc2ccccc2)c1` (stereo not given), the “activity, positive = activation” value was 4.82%. With `C1=C\CC/C=C\CC/C=C\CC/1` the “activity, positive = activation” value was 6.72%. In the case of `CC(C)CCCCOC(=O)c1ccccc1C(=O)OCCCCC(C)C`, the “activity, positive = activation” value is reported as 9.63%. With `CCC(=O)O[C@@H]1C[C@H]2CC[C@]1(C)C2(C)C` the “activity, positive = activation” value was -8.85%. In the case of `O=C1c2ccccc2C(=O)C1c1ccc2cc(S(=O)(=O)O)cc(S(=O)(=O)O)c2n1`, the “activity, positive = activation” value is reported as 25.2%. With `CCC(C)SSC(C)CC` (stereo not given) the “activity, positive = activation” value was -2.01%. With `CCN(CC)c1ccc(C=O)c(O)c1` the “activity, positive = activation” value was -5.1%. For `CC(C)(C)c1cc(C(C)(C)C)c(O)c(C(C)(C)C)c1`, the Potency was 30.6 µM (active). In the case of `CCOc1ccc(Cc2nccc3cc(OCC)c(OCC)cc23)cc1OCC`, the “activity, positive = activation” value is reported as -18.6% [at 42.5 µM]. For `CC(C)(C)OCC1CO1` (stereo not given), the “activity, positive = activation” value was 0.483%. For `CCCCC(CC)COCC1CO1` (stereo not given), the Potency was “inactive”. In the case of `C[C@@H]1CCC[C@H](C)N1CCCC(O)(c1ccccc1)c1ccccn1` (stereo not given in full), the “activity, positive = activation” value is reported as 0.683% [at 42.5 µM]. With `CC(C)CCCC(C)CCO` (stereo not given) the “activity, positive = activation” value was 4.9%. With `COCCCOc1ccnc(CS(=O)c2nc3ccccc3[nH]2)c1C` (stereo not given) the Potency was 30.5 µM (active). With `C[Si](C)O[Si](C)C` the “activity, positive = activation” value was -0.398%. For `O=C(/N=N/C(=O)OCc1ccccc1)OCc1ccccc1`, the “activity, positive = activation” value was 22.3%. For `CCCCCCS`, the “activity, positive = activation” value was 8.96%. For `O=C(O)c1cccc(Cl)c1Cl`, the “activity, positive = activation” value was -1.75%. With `Oc1ccc(O)c2c(O)cccc12` the “activity, positive = activation” value was -5.87%. In the case of `NS(=O)(=O)c1ccc(NC(=O)CCC(=O)O)cc1`, the “activity, positive = activation” value is reported as 0.126% [at 42.5 µM]. For `CC1(C)[C@H]2CC[C@](C)(C2)[C@H]1O`, the “activity, positive = activation” value was -11.2%. With `O=[N+]([O-])c1ccccc1CCO` the “activity, positive = activation” value was 1.48%. With `CC(C)(C)NC(N)=O` the “activity, positive = activation” value was -12.7%. In the case of `CC1OC1C1CCC2(C)OC2C1` (stereo not given), the “activity, positive = activation” value is reported as 5.54%. In the case of `CCCCCCCCOCCC#N`, the “activity, positive = activation” value is reported as 1.47%. For `CCCCCc1cccc(=O)o1`, the “activity, positive = activation” value was 7.53%. With `CCc1ccc(Br)cc1` the “activity, positive = activation” value was -6.18%. With `CO[C@@H]1[C@@H](O[C@@H]2O[C@H](C)[C@@H](O[C@H]3C[C@@](C)(O)[C@@H](O)[C@H](C)O3)[C@H](N(C)C)[C@H]2O)[C@@H](CC=O)C[C@@H](C)[C@@H](O[C@@H]2CC[C@H](N(C)C)[C@@H](C)O2)/C=C/C=C/C[C@@H](C)OC(=O)C[C@H]1OC(C)=O` the “activity, positive = activation” value was -2.28% [at 42.5 µM]. With `COC(=O)/C=C/c1ccccc1` the “activity, positive = activation” value was -3.52%. Work on `CCCCCCCC/C=C\CCCCCCCC(=O)OCCCC` yielded an activity, positive = activation of 8.08% [at 19 µM]. For `CCC(C)S` (stereo not given), the activity, positive = activation was -3.8% [at 3.27 µM]. With `Cc1ccc(C(C)C)cc1O` the “activity, positive = activation” value was 6.35%.
